Source: PubChem
CYP2C9 activ = increases human cytochrome P450 2C9 activity. recombinant CYP2C9, luciferin-H conversion, luminescence; hits give high values; factor 1 = untreated enzyme, 0 = blocked. 1.4% of 96,000 active. P11712. activation factor at 5 µM;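 active = activation factor of 2 or more for CYP2C9 at a 5 µM dose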
Target sequence (P11712 whole entry, looked up): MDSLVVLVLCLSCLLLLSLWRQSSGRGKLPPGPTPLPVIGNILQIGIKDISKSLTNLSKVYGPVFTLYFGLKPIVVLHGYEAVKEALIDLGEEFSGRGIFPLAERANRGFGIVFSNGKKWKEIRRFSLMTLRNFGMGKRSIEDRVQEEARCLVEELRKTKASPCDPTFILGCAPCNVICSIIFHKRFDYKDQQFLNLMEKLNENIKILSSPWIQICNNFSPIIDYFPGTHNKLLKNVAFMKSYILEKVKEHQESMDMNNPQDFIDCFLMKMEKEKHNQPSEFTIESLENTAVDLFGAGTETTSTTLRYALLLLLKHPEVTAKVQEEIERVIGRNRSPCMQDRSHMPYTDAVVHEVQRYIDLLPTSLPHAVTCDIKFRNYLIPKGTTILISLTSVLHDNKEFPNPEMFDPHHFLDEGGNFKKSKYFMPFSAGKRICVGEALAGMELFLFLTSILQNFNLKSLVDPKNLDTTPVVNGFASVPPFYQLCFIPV
sEH act = activators of human soluble epoxide hydrolase | 0.04% of 91,000 active | activation, % at 2 µM | P34913 | purified human sEH enzymatic activity, activator screen; in the data active = activation above about 37%
sEH inhibitor = blocks human soluble epoxide hydrolase activity. recombinant human sEH enzymatic activity assay. inhibition, % at 2 µM. 0.34% of 91,000 active; in the data active = inhibition above about 80%
CYP2C19 inh = human CYP2C19 inhibition. CYP2C19 Supersomes, luciferin-H EGE luminescence, 30 min. 21% of 96,000 active. inhibition, % at 5 µM. AID 778. P33261;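 active = CYP2C19 inhibition above a set limit at 5 µM in the primary screen, cut at about 50% in these data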
CYP2C19 act = increases human CYP2C19 enzyme activity | P33261 | recombinant CYP2C19, luciferin-H EGE luminescence; hits give high values; 0 = fully inhibited enzyme, 1 = untreated enzyme | activation factor at 5 µM | 96,000 tested, under 10 active;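 active = activation factor of at least 2 at 5 µM in the primary screen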
CYP2C9 inhib = human CYP2C9 inhibition; P11712; CYP2C9 Supersomes, luciferin-H conversion, luminescence; inhibition, % at 5 µM; 20% of 96,000 active;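 active = blocking of liver enzyme CYP2C9 beyond about 50% at 5 µM, limit read from the data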
A number is an active result; – = inactive; · = no result given. A selection: hits, their analogues and other compounds. The true share with any hit is near 27%.

SMILES	CYP2C9 activ	sEH act	sEH inhibitor	CYP2C19 inh	CYP2C19 act	CYP2C9 inhib
O=C(CCCOc1ccccc1)N1CCc2ccccc2C1	–	–	–	82.7	–	–
O=C(c1ccncc1)c1ccc(N2CCN(C3CC(=O)N(Cc4ccccc4)C3=O)CC2)cc1 (stereo not drawn)	–	–	–	85.9	–	60.5
CC(C)CNC(=O)CCc1c[nH]c2ccccc12	–	–	–	83.9	–	–
CCOC(=O)C1=C(c2ccccc2)NC(SCC)=C(C#N)C1c1cccnc1 (stereo not drawn)	–	–	–	–	–	69.6
Cc1ccc(S(=O)(=O)N(CCCN2CCCC2=O)Cc2cc3c(C)ccc(C)c3[nH]c2=O)cc1	–	–	–	–	–	62.8
Cc1ccc(-c2cc(C(=O)NCC3CCCO3)no2)cc1 (stereo not drawn)	–	–	–	–	–	–
CC(C)(C)C(=O)C(Oc1cccc2nonc12)n1cncn1 (stereo not drawn)	–	–	–	–	–	–
O=C(NCCN1CCOCC1)c1cc2cc(Br)ccc2oc1=O	–	–	–	–	–	–
CCOC(=O)N1CCC(n2c(=S)[nH]c3ccccc3c2=O)CC1	–	–	–	–	–	81
CCn1c(SCc2nc(-c3ccccc3)no2)nnc1-c1ccco1	·	–	–	·	·	·
Cn1c(CN2CCN(CC#N)CC2)c(C#N)c2ccccc21	2.9	–	–	–	–	–
COc1ccc(N(CC(=O)NCC2CCCO2)S(=O)(=O)c2ccc(C)cc2)cc1OC (stereo not drawn)	–	–	–	–	–	55
CCCCn1c(=O)nc2n(-c3ccccc3)c3ccccc3cc-2c1=O	–	–	–	–	–	–
COCCNC(=O)C1=C(N)C(C(=O)Nc2ccc(C)c(S(=O)(=O)N3CCCCC3)c2)SC1=Nc1ccc(C)cc1C (stereo not drawn)	–	–	–	–	–	75
O=C(Cn1ncc2c(=O)oc3ccccc3c21)N1CCCN(Cc2ccccc2F)C1	–	·	·	–	–	–
CSc1ccc(/C=N/n2nnnc2N)cc1	–	·	·	–	–	–
COC(=O)COc1ccc(S(=O)(=O)NCC2CCCO2)cc1Cl (stereo not drawn)	–	–	–	–	–	–
O=C(c1cccs1)N1CCN(S(=O)(=O)N2CCOCC2)CC1	–	–	–	58.5	–	–
Cc1nnc(C)n1/N=C/c1ccc(-c2ccccc2)cc1	–	–	–	–	–	–
O=C(CN1CC(c2ccccc2)CC1=O)OCc1ccccc1F (stereo not drawn)	–	–	–	88	–	56
COc1ccc(CC(=O)Nc2nc3ccccc3s2)cc1S(=O)(=O)N1CCOCC1	–	–	–	76.3	–	64.1
C=CCNC(=S)NNC(=O)CCC(O)CCCCC (stereo not drawn)	–	–	–	–	–	–
O=c1c2c(nc3c(-c4ccc(Cl)cc4)c[nH]n13)CCCC2	–	–	–	–	–	–
NC(=O)c1c(NC(=O)COC(=O)CSc2nnc(-c3ccc(Cl)cc3)o2)sc2c1CCC2	–	–	–	–	–	79
COc1ccc(C)cc1-n1nnnc1SCC(=O)N1CCC(C(=O)Nc2nccs2)CC1	–	–	–	–	–	–
SMILES	CYP2C9 activ	sEH act	sEH inhibitor	CYP2C19 inh	CYP2C19 act	CYP2C9 inhib
COC(=O)C1CC(=O)N(CCc2c[nH]c3ccccc23)C1 (stereo not drawn)	–	–	–	97	–	–
CC1CCN(c2c(NCc3ccc(C(=O)NCc4cccnc4)cc3)c(=O)c2=O)CC1	–	·	·	–	–	–
Cc1oc(-c2ccccc2F)nc1CS(=O)(=O)CC(=O)N1CCc2ccccc21	–	·	·	–	–	–
CN(C)CCC(O)(c1ccccc1)c1ccccc1	–	–	–	–	–	–
O=c1c2ccccc2nc(SCc2cccc(F)c2)n1Cc1ccco1	–	–	–	–	–	69.4
O=C(Nc1ccc(SC(F)F)cc1)C1=COCCO1	–	–	–	–	–	–
CC1=CC(C)C2C(=O)N(CCCN(C)C)C(=O)C2C1 (stereo not drawn)	–	–	–	–	–	–
Cc1ccc(N(CC(=O)Nc2ccc(C)cc2C)S(=O)(=O)N2CCCC2)cc1	–	–	–	–	–	80
CCOC(=O)C1CCCN(c2cc(C)nc3cc(-c4ccc(Cl)cc4)nn23)C1 (stereo not drawn)	·	–	–	·	·	·
COc1cnc(-c2ccccn2)nc1Oc1cccc(Cl)c1	–	·	·	–	–	–
CC1=C(C(=O)OC(C)C)C(c2c[nH]c3ccccc23)n2ncnc2N1 (stereo not drawn)	–	·	·	61	–	–
COc1cc(C(C(=O)NC2CCCCC2)N(Cc2cccs2)C(=O)Cc2c[nH]c3ccccc23)cc(OC)c1OC (stereo not drawn)	–	–	–	73	–	58
